According to ChEMBL document CHEMBL4513216, “Probing the Open Global Health Chemical Diversity Library for Multistage-Active Starting Points for Next-Generation Antimalarials” (ACS Infect Dis, 2020):
The whole screen tested about 69,000 compounds, of which about 8,600 (12%) showed an effect of 50% or more. What follows is part of a selection rich in strong results, with near analogues and random picks from the rest.

These molecules were tested on Plasmodium berghei (assay: Screen against P. berghei liver stage (PbLuc), transformed with Luciferase, at 10uM). Conditions: tested at 10 uM.
Format: functional, HepG2
For `CN1CCN(c2ncccn2)CC1C(N)=O` (centres undefined), the INHIBITION was -7.66%. `CCOCCCNc1cc(C)nn2cnnc12` gave an INHIBITION of 25.3%. In the case of `CC(O)CN(Cc1cccc(C(=O)N(C)C)c1)c1ccccc1` (centres undefined), the INHIBITION is reported as 60.5%. With `O=S(=O)(NCC1COc2ccccc2C1)N1CCOCC1` (centres undefined) the INHIBITION was 18.6%. Molecule `COc1ccc(-n2nnc(C(=O)NC(C)C)c2C2CC2)cc1` has an INHIBITION of 40.1%. Molecule `Clc1ccc(OCCCN2CCN(c3cnccn3)CC2)cc1` has an INHIBITION of 54.4%. For `Cc1ncsc1CCN(C)C(=O)CN1CCOC1=O`, the INHIBITION was 61.8%. With `O=C(CN1CCCC1Cn1cncn1)NCCOc1ccccc1` (centres undefined) the INHIBITION was 36.1%. With `O=C(NCc1ccco1)[C@@]12CCO[C@@H]1CCN(Cc1ccccn1)C2` the INHIBITION was -34.7%. `CS(=O)(=O)NCc1cc(=O)n2c(n1)CN(CC1CC1)CCC2` was tested, and the INHIBITION was 37.6%. `O=C(c1ccco1)N1CCCC(c2cc(C(F)(F)F)[nH]n2)C1` (centres undefined) was tested, and the INHIBITION was 36.1%. `Cn1ccnc1CN1CCC2(CC1)CC(NC(=O)c1ccccn1)CO2` (centres undefined) gave an INHIBITION of 28.4%. Work on `CCn1cnnc1CNC(=O)c1cc(Cl)ccc1O` yielded an INHIBITION of -35.1%. Work on `CC(C)C[C@H](N)C(=O)N1CCSc2ccccc2C1` yielded an INHIBITION of 81.6%. Work on `Cc1nc(CCCNC(=O)c2c(F)cccc2Br)n[nH]1` yielded an INHIBITION of 39.6%. Molecule `Cc1cc(C)nc(C2CCCN2C(=O)c2coc(C)n2)n1` (centres undefined) has an INHIBITION of 20.2%. Work on `Cc1ccc(S(=O)(=O)Nc2ccc(-n3cccc3C(=O)O)c(C)c2)cc1` yielded an INHIBITION of 56%. In the case of `O=C(NCCn1ccnc1)N1CCCC1c1cccs1` (centres undefined), the INHIBITION is reported as 7.333%. For `CC(=O)N(Cc1ccc(NCc2cnn(C(C)(C)C)c2)cc1)C(C)C`, the INHIBITION was 38.5%. For `C[C@@H](NC(=O)c1cccs1)c1onc(-c2cccnc2)c1C(=O)O`, the INHIBITION was -20.8%. Work on `CCO[C@H]1CN(CC2CCOCC2)[C@@H]2CCCO[C@H]12` yielded an INHIBITION of 38.5%. In the case of `O=C(O)CCC(=O)N1CCN(CC2CC2)c2ncccc2C1`, the INHIBITION is reported as 82%. In the case of `CCOCCCC(=O)NCC(c1ccccc1)N1CCc2sccc2C1` (centres undefined), the INHIBITION is reported as 27.6%. `Cc1ccc(CN(CCN(C)C)Cc2ncc[nH]2)s1` showed an INHIBITION of 17.6%. Work on `Cc1ccccc1NS(=O)(=O)c1ccc(C(=O)O)cc1F` yielded an INHIBITION of 10.5%. For `CCc1nc(C)sc1CN1CC[C@](C)(O)[C@H](C)C1`, the INHIBITION was 48.5%. `COc1ccc(CN2CCCC2c2cccc(F)c2)c(OC)c1OC` (centres undefined) gave an INHIBITION of 16%. `CCn1cc(S(=O)(=O)N2CCCC3(CC=CNC3=O)C2)cn1` (centres undefined) was tested, and the INHIBITION was 28.5%. In the case of `CC(C)(C)C(=O)N1CCC(c2nc(O)cc(-c3ccncc3)n2)CC1`, the INHIBITION is reported as 11.1%. Work on `Fc1cnc(N2CCn3c(CN4CCCC4)nnc3C2)nc1` yielded an INHIBITION of 57.9%. `Cc1ccccc1C(C(=O)NCCSC(F)(F)F)N(C)C` (centres undefined) showed an INHIBITION of -33.8%. Molecule `c1coc(-c2nnc(CN3CCCC3Cn3cncn3)o2)c1` (centres undefined) has an INHIBITION of 17.5%. `CC(C)(C)Oc1ccncc1NCc1cscn1` gave an INHIBITION of 70.3%. Work on `Cc1cccc2c1cnn2CCC(=O)NCc1csc(C2CC2)n1` yielded an INHIBITION of 23.6%. Molecule `O=S1(=O)[C@@H](c2ccccc2)[C@H](CO)CN1C1CC1` has an INHIBITION of -1.99%. `O=C(c1cnc2c(c1)CCC2)N1CCCC(CO)(CC2CC2)C1` (centres undefined) showed an INHIBITION of 68.4%. Molecule `CC(C)(C)C(=O)N1CC[C@@H]2[C@H](CC1)N(S(C)(=O)=O)CCS2(=O)=O` has an INHIBITION of 37.1%. Molecule `O=C(Cc1csc(-c2ccsc2)n1)N1CCN(c2cnccn2)CC1` has an INHIBITION of -40.2%. `O=C(NCC1CC1)c1c2c(N3CCCC3)ncnc2n2ccccc12` showed an INHIBITION of 33.4%. With `COc1ccc(C2OC(COc3ccccc3Br)=NN2C(C)=O)cc1` (centres undefined) the INHIBITION was -52.1%. `N#Cc1ccc(CNc2cnn(CCN3CCOCC3)c2)cc1` was tested, and the INHIBITION was 24%. `O=C(NC[C@H]1OC[C@@H](NCc2ccccc2)[C@@H]1O)Nc1ccccc1` was tested, and the INHIBITION was 17.7%. In the case of `CCOC(=O)CN1CCC(NC(=O)OC(C)(C)C)CC1`, the INHIBITION is reported as 32.3%. `CC(C)c1nccn1-c1cccc(C2CCN(C)CC2)n1` was tested, and the INHIBITION was 58%. `NC(=O)CC1CCN(c2cncc(OCc3ccccc3)n2)CC1` was tested, and the INHIBITION was 12.4%. `O=c1occ(CN2CCSCC2)c(O)c1CN1CCCC1` showed an INHIBITION of 4.93%. Molecule `O=C(NCCN1CCOCC1)c1cnc(-c2ccccc2F)s1` has an INHIBITION of 41.6%. Molecule `CCC(CO)N(Cc1ccsc1)Cc1c(C)nn(C)c1Cl` (centres undefined) has an INHIBITION of 27.7%. `O=C(c1ccnnc1)N1CCN2C[C@H](OCc3cccnc3)C[C@H]2C1` was tested, and the INHIBITION was 26.4%. `COCC1c2c(cnn2C)CCN1Cc1ccc(F)cc1` (centres undefined) gave an INHIBITION of 21.6%. Work on `O=C(NCc1cc[nH]n1)NCC(c1ccccc1)N1CCOCC1` (centres undefined) yielded an INHIBITION of 15.8%. With `CSCCCN1C[C@H](NC(=O)c2cnn(C)c2)[C@@H](C2CC2)C1` the INHIBITION was 12.6%. For `CCCC(NC(=O)c1ccccc1Br)c1nnn[nH]1` (centres undefined), the INHIBITION was 43.1%. For `Cn1cnc(S(=O)(=O)N2CCCC2c2cnccn2)c1` (centres undefined), the INHIBITION was 22%. `CN1CC(C(=O)NCc2cccnc2OCC(F)(F)F)CC1=O` (centres undefined) gave an INHIBITION of 44.9%. `Cc1csc([C@@H]2C[C@@H]3CCN(C(=O)c4cc(C)on4)C[C@H]3O2)n1` showed an INHIBITION of 5.53%. With `CS(=O)(=O)NC1CCN(Cc2coc(-c3ccc(Cl)cc3)n2)CC1` the INHIBITION was 79.5%. In the case of `COc1ccc(C(N)=O)cc1NCc1noc(-c2ccsc2)n1`, the INHIBITION is reported as 9.06%. `COCCN1CCC(CNC(=O)C2(c3cc(C)cc(C)c3)CC2)CC1` gave an INHIBITION of 26.5%. In the case of `FC(F)(F)c1cc(-c2cccs2)nc(N2CCN3CCCC3C2)n1` (centres undefined), the INHIBITION is reported as 25.3%. `Cc1ccsc1C(O)CNC(=O)Cc1ccc(S(=O)(=O)C(C)C)cc1` (centres undefined) showed an INHIBITION of 25.3%. `CC(C)CCc1noc(C[S+]([O-])CC(=O)NCc2ccccc2)n1` (centres undefined) was tested, and the INHIBITION was 55.3%. `Cn1cc(Cl)cc1C(=O)N1CCCN(Cc2ccccc2)CC1` showed an INHIBITION of 16.97%. Molecule `Cc1ccc(CCC(=O)N2CCOCC2c2ncon2)c(C)c1` (centres undefined) has an INHIBITION of -56.7%. With `O=C(Nc1ccc(-c2nnc[nH]2)cc1)C1CCN1Cc1ccccc1` (centres undefined) the INHIBITION was -17.3%. `CN(C)C(=O)c1ccc(C2CCCNC2)nc1` (centres undefined) showed an INHIBITION of 12.3%. With `CSc1cccc(CN(C)C(=O)c2cccc(C3CCCNC3)c2)c1` (centres undefined) the INHIBITION was 60.4%. With `O=C(Cc1cccc(O)c1)N1CCCC(OCc2cccnc2)C1` (centres undefined) the INHIBITION was 36.2%. For `CCc1ccc(S(=O)(=O)NCCC(O)c2ccoc2)s1` (centres undefined), the INHIBITION was 15.4%.
